Reference: PubChem BioAssay (EPA / NIEHS)
The source made the active and inactive calls. How the source made its calls: active means hit-call score of the fitted dose curve at least 0.9, where 1 is the maximum; inactive means score below 0.9.

How the values were obtained:
[1] = read-out: Human Leukocyte Antigen - DR isotype (HLADR), HLA-DRA (gene 3122); experiment: BSK_CASM3C_HLADR: BioMAP Diversity Plus: CASM3C Assay for Human Leukocyte Antigen - DR isotype (HLADR) Biomarker Activity (AID 2283043); conditions: primary human coronary artery smooth muscle cells; actives raise or lower the signal;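 further: cell-surface HLA-DR protein level quantified by ELISA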
[2] = read-out: Macrophage colony-stimulating factor (MCSF), CSF1 (gene 1435); experiment: BSK_CASM3C_MCSF: BioMAP Diversity Plus: CASM3C Assay for Macrophage colony-stimulating factor (MCSF) Biomarker Activity (AID 2283044); conditions: primary human coronary artery smooth muscle cells; actives raise or lower the signal;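 further: M-CSF protein amount quantified by ELISA after 24 h exposure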
[3] = read-out: Low-density lipoprotein receptor (LDLR), LDLR (gene 3949); experiment: BSK_CASM3C_LDLR: BioMAP Diversity Plus: CASM3C Assay for Low-density lipoprotein receptor (LDLR) Biomarker Activity (AID 2283045); conditions: primary human coronary artery smooth muscle cells; actives raise or lower the signal;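 further: LDLR protein level on the cell surface quantified by ELISA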
[4] = read-out: Monocyte Chemoattractant Protein-1 (MCP1), CCL2 (gene 6347); experiment: BSK_CASM3C_MCP1: BioMAP Diversity Plus: CASM3C Assay for Monocyte Chemoattractant Protein-1 (MCP1) Biomarker Activity (AID 2283046); conditions: primary human coronary artery smooth muscle cells; actives raise or lower the signal;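 further: MCP-1 level quantified by ELISA 24 h after dosing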
[5] = BSK_CASM3C_Proliferation: Cell Proliferation Assessment in the BioMAP Diversity Plus: CASM3C Assay (AID 2283047); conditions: primary human coronary artery smooth muscle cells;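 further: sulforhodamine B total protein stain as relative cell number at 560 nm; sub-confluent cells exposed 48 h before staining; fitted both ways against DMSO so gain or loss of cell number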
[6] = read-out: Monokine induced gamma interferon (MIG), CXCL9 (gene 4283); experiment: BSK_CASM3C_MIG: BioMAP Diversity Plus: CASM3C Assay for Monokine induced gamma interferon (MIG) Biomarker Activity (AID 2283048); conditions: primary human coronary artery smooth muscle cells; actives raise or lower the signal;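 further: MIG protein level measured by ELISA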
[7] = read-out: serum amyloid A (SAA), SAA1 (gene 6288); experiment: BSK_CASM3C_SAA: BioMAP Diversity Plus: CASM3C Assay for serum amyloid A (SAA) Biomarker Activity (AID 2283049); conditions: primary human coronary artery smooth muscle cells; actives raise or lower the signal;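 further: SAA protein level quantified by ELISA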
[8] = BSK_CASM3C_SRB: Viability Assessment in the BioMAP Diversity Plus: CASM3C Assay (AID 2283050); conditions: primary human coronary artery smooth muscle cells;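 further: total protein by SRB staining as cytotoxicity measure in parallel cultures; cells exposed to compound for 24 h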
[9] = read-out: Thrombomodulin, THBD (gene 7056); experiment: BSK_CASM3C_Thrombomodulin: BioMAP Diversity Plus: CASM3C Assay for Thrombomodulin Biomarker Activity (AID 2283051); conditions: primary human coronary artery smooth muscle cells; actives raise or lower the signal;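 further: thrombomodulin protein level measured by ELISA 24 h after dosing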
[10] = read-out: Tissue Factor, F3 (gene 2152); experiment: BSK_CASM3C_TissueFactor: BioMAP Diversity Plus: CASM3C Assay for Tissue Factor Biomarker Activity (AID 2283052); conditions: primary human coronary artery smooth muscle cells; actives raise or lower the signal;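 further: cell surface tissue factor protein level read by ELISA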
[11] = read-out: Interferon-gamma inducible Protein 10 (IP10), CXCL10 (gene 3627); experiment: BSK_hDFCGF_IP10: BioMAP Diversity Plus: hDFCGF Assay for Interferon-gamma inducible Protein 10 (IP10) Biomarker Activity (AID 2283053); conditions: primary human foreskin fibroblasts; actives raise or lower the signal
In short: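 Cells: human dermal foreskin fibroblasts. Exposure: 24 h post-dosing. Detection: IP-10 ELISA, with values expressed against DMSO controls and fitted in both directions.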

[12] = read-out: Urokinase-type plasminogen activator receptor (uPAR), PLAUR (gene 5329); experiment: BSK_CASM3C_uPAR: BioMAP Diversity Plus: CASM3C Assay for Urokinase-type plasminogen activator receptor (uPAR) Biomarker Activity (AID 2283054); conditions: primary human coronary artery smooth muscle cells; actives raise or lower the signal;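 further: cell-surface uPAR protein level quantified by ELISA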
[13] = read-out: Vascular cell adhesion molecule 1 (VCAM1), VCAM1 (gene 7412); experiment: BSK_CASM3C_VCAM1: BioMAP Diversity Plus: CASM3C Assay for Vascular cell adhesion molecule 1 (VCAM1) Biomarker Activity (AID 2283055); conditions: primary human coronary artery smooth muscle cells; actives raise or lower the signal;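 further: VCAM-1 protein level quantified by ELISA on the cells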
[14] = read-out: Collagen III, COL3A1 (gene 1281); experiment: BSK_hDFCGF_CollagenIII: BioMAP Diversity Plus: hDFCGF Assay for Collagen III Biomarker Activity (AID 2283056); conditions: primary human foreskin fibroblasts; actives raise or lower the signal
In short: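 Cells: human foreskin fibroblasts, primary. Dosing followed by 24 h incubation, then ELISA for collagen III. Both increases and decreases scored relative to DMSO.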

[15] = read-out: Epidermal growth factor receptor (EGFR), EGFR (gene 1956); experiment: BSK_hDFCGF_EGFR: BioMAP Diversity Plus: hDFCGF Assay for Epidermal growth factor receptor (EGFR) Biomarker Activity (AID 2283057); conditions: primary human foreskin fibroblasts; actives raise or lower the signal
In short: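 Dosing human primary skin fibroblasts, then measuring surface EGFR by ELISA at 24 h, gives the endpoint; gains and losses relative to DMSO were fitted in both directions.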

[16] = read-out: Interleukin-8 (IL8), CXCL8 (gene 3576); experiment: BSK_hDFCGF_IL8: BioMAP Diversity Plus: hDFCGF Assay for Interleukin-8 (IL8) Biomarker Activity (AID 2283058); conditions: primary human foreskin fibroblasts; actives raise or lower the signal
In short: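 IL-8 levels from compound-treated primary human fibroblasts were read by ELISA at 24 h, with DMSO serving as baseline for bidirectional fitting.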

[17] = BSK_hDFCGF_Proliferation: Cell Proliferation Assessment in the BioMAP Diversity Plus: hDFCGF Assay (AID 2283059); conditions: primary human foreskin fibroblasts;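 further: curves fitted for both rise and fall of signal versus DMSO baseline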
In short: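 Primary human foreskin fibroblasts, sub-confluent; […]; 10% TCA fix, 0.1% SRB stain, A560 total protein. Gain/loss fitted bidirectionally vs DMSO control.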

[18] = BSK_hDFCGF_SRB: Viability Assessment in the BioMAP Diversity Plus: hDFCGF Assay (AID 2283061); conditions: primary human foreskin fibroblasts;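 further: cells exposed to compound for 24 h before the read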
In short: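 Cells were dosed with test chemical, cultured 24 h, fixed with 10% TCA, then stained with 0.1% SRB and read at 560 nm. The fibroblasts were human foreskin primary cells, and DMSO served as baseline.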

[19] = read-out: TIMP metallopeptidase inhibitor 1 (TIMP1), TIMP1 (gene 7076); experiment: BSK_hDFCGF_TIMP1: BioMAP Diversity Plus: hDFCGF Assay for TIMP metallopeptidase inhibitor 1 (TIMP1) Biomarker Activity (AID 2283062); conditions: primary human foreskin fibroblasts; actives raise or lower the signal
In short: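 Fibroblasts from human foreskin are treated with test chemical and harvested at 24 h. TIMP-1 is quantified by ELISA, and gain or loss of signal is scored against DMSO.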

[20] = read-out: Macrophage colony-stimulating factor (MCSF), CSF1 (gene 1435); experiment: BSK_hDFCGF_MCSF: BioMAP Diversity Plus: hDFCGF Assay for Macrophage colony-stimulating factor (MCSF) Biomarker Activity (AID 2283060); conditions: primary human foreskin fibroblasts; actives raise or lower the signal
In short: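 M-CSF levels, determined by ELISA, are taken at 24 h after dosing human skin fibroblasts. Responses in either direction are fitted with DMSO serving as the baseline.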

Measured: AC50

CC(C)(C)c1ccccc1
not listed: [20]
inactive: all other assays above

Nc1nc(=S)c2[nH]cnc2[nH]1
active: [3] 3.72 µM | [5] 4.67 µM | [14] 26.1 µM | [17] 14 µM
not listed: [20]
inactive: all other assays above

S=c1[nH]c2ccccc2s1
active: [2] 9.81 µM | [9] 8.08 µM | [14] 6.58 µM
not listed: [20]
inactive: all other assays above

Cc1ccc(-c2cc(C(F)(F)F)nn2-c2ccc(S(N)(=O)=O)cc2)cc1
inactive: [11] | [14] | [15] | [16] | [17] | [18] | [19]
active: [1] 32.4 µM | [3] 22.5 µM | [4] 31.5 µM | [5] 30.8 µM | [6] 31 µM | [7] 31.2 µM | [8] 33.9 µM | [9] 4.85 µM | [10] 36.7 µM | [12] 30.4 µM | [13] 29.9 µM

C=CCc1ccc(OC)c(OC)c1
not listed: [20]
inactive: all other assays above

Cn1cnc2c1c(=O)[nH]c(=O)n2C
not listed: [20]
inactive: all other assays above

COC(=O)[C@H]1[C@H]2C[C@@H]3c4[nH]c5cc(OC)ccc5c4CCN3C[C@H]2C[C@@H](OC(=O)c2cc(OC)c(OC)c(OC)c2)[C@@H]1OC
active: [3] 8.87 µM | [5] 21.3 µM | [9] 16.9 µM | [17] 16.9 µM
not listed: [14] | [20]
inactive: all other assays above

CC(C)OC(=O)C(C)(C)Oc1ccc(C(=O)c2ccc(Cl)cc2)cc1
active: [3] 20 µM | [9] 11 µM | [11] 12.9 µM | [12] 5.38 µM | [13] 5 µM | [14] 8.9 µM | [17] 26.4 µM
not listed: [20]
inactive: all other assays above

COc1ccc(OC(F)(F)F)cc1CN[C@H]1CCCN[C@H]1c1ccccc1
active: [1] 14.7 µM | [3] 6.31 µM | [5] 29.6 µM | [8] 15 µM
not listed: [17] | [20]
inactive: all other assays above

CC(COCC(C)OC(=O)c1ccccc1)OC(=O)c1ccccc1 (stereo unspecified)
active: [17] 33.7 µM
not listed: [20]
inactive: all other assays above

CS(=O)(=O)c1ccc([C@@H](C[C@H]2CCC(=O)C2)C(=O)Nc2cnccn2)cc1Cl
not listed: [20]
inactive: all other assays above

O=[Si]=O
not listed: [20]
inactive: all other assays above

CC(=O)[C@@]1(O)CC[C@H]2[C@@H]3CCC4=CC(=O)CC[C@]4(C)[C@H]3CC[C@@]21C
not listed: [20]
inactive: all other assays above

CN(C)CCCN1c2ccccc2Sc2ccc(Cl)cc21
inactive: [6] | [7] | [10] | [13]
active: [1] 27.7 µM | [2] 11.2 µM | [3] 5.41 µM | [4] 20 µM | [5] 28 µM | [8] 28.5 µM | [9] 15 µM | [11] 26.1 µM | [12] 20 µM | [16] 31.4 µM | [17] 16.6 µM | [20] 22.1 µM | [18] 31.9 µM

COC(=O)CCCC(=O)OC
not listed: [20]
inactive: all other assays above

N[C@@H](Cc1c[nH]c2ccccc12)C(=O)O
not listed: [20]
inactive: all other assays above

O=C(O)CC(O)(CC(=O)O)C(=O)O
not listed: [20]
inactive: all other assays above

CC(=O)O[C@]1(C(C)=O)CC[C@H]2[C@@H]3C=C(Cl)C4=CC(=O)[C@@H]5C[C@@H]5[C@]4(C)[C@H]3CC[C@@]21C
active: [14] 27 µM | [17] 17 µM
not listed: [7] | [20]
inactive: all other assays above
